Screening results: PubChem BioAssay, National Center for Advancing Translational Sciences (NCATS)
JMJD2A Tudor – inhibitors of human JMJD2A Tudor domain; O75164; AlphaScreen JMJD2A-Tudor / H3K4me3 peptide binding; Potency, µM (series often up to 114 µM), actives largely listed as inhibitors; 390,000 tested, 4.4% active; AID 504339; further: nearly all actives have a fitted effect of over 50% in size
G9a inh – G9a (human) methyltransferase inhibition; AID 504332; Q96KQ7; 350,000 tested, 8.8% active; G9a H3K9 monomethylation, AlphaScreen, 2 h; Potency, µM (doses to about 102 µM), most hits filed as inhibitors; further: nearly all actives have a fitted effect of over 75% in size
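Signal arises when biotinylated H3K9 peptide, once monomethylated, bridges streptavidin donor and antibody-captured acceptor beads. Enzyme at 20 nM was preincubated 15 min with test compounds; peptide 500 nM and SAM 20 uM then reacted for 2 h.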
L3MBTL1 block – blocks human L3MBTL1. Q9Y468. AlphaScreen L3MBTL1–H3K9me1 peptide binding. Potency, µM (doses to about 57.1 µM), actives largely listed as inhibitors. 230,000 tested, 0.66% active. AID 485360; further: nearly all actives have a fitted effect of over 60% in size
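L3MBTL1 50 nM + b-AHA-H3(1-15)K9me1 75 nM, 30 min RT; compound added, 30 min RT; streptavidin donor/Ni-chelate acceptor beads 10 ug/mL each final, 30 min RT dark; AlphaScreen read.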
HP1b binding inh – inhibitors of HP1-beta chromodomain binding to methylated histone tails | Potency, µM (top dose mostly 114 µM), usual class: inhibitors | 390,000 tested, 0.56% active | P83916 | AID 540317 | AlphaScreen HP1-beta / biotin-H3K9me3 peptide binding; further: nearly all actives have a fitted effect of over 70% in size
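Compound inhibition of the preformed complex between 50 nM HP1-beta and 50 nM biotinylated H3K9me3 peptide was read by AlphaScreen. Buffer was PBS pH 7.4 with 0.01% Tween-20. Incubations ran 30 min at room temperature, with 10 ug/mL donor/acceptor beads.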
BAZ2B inh – BAZ2B (human) inhibition. 360,000 tested, 4.4% active. AlphaScreen BAZ2B-H3K14Ac peptide displacement. Potency, µM (top dose mostly 114 µM), actives largely listed as inhibitors. Q9UIF8; further: nearly all actives have a fitted effect of over 60% in size
Target sequence (Q9UIF8 whole entry, looked up): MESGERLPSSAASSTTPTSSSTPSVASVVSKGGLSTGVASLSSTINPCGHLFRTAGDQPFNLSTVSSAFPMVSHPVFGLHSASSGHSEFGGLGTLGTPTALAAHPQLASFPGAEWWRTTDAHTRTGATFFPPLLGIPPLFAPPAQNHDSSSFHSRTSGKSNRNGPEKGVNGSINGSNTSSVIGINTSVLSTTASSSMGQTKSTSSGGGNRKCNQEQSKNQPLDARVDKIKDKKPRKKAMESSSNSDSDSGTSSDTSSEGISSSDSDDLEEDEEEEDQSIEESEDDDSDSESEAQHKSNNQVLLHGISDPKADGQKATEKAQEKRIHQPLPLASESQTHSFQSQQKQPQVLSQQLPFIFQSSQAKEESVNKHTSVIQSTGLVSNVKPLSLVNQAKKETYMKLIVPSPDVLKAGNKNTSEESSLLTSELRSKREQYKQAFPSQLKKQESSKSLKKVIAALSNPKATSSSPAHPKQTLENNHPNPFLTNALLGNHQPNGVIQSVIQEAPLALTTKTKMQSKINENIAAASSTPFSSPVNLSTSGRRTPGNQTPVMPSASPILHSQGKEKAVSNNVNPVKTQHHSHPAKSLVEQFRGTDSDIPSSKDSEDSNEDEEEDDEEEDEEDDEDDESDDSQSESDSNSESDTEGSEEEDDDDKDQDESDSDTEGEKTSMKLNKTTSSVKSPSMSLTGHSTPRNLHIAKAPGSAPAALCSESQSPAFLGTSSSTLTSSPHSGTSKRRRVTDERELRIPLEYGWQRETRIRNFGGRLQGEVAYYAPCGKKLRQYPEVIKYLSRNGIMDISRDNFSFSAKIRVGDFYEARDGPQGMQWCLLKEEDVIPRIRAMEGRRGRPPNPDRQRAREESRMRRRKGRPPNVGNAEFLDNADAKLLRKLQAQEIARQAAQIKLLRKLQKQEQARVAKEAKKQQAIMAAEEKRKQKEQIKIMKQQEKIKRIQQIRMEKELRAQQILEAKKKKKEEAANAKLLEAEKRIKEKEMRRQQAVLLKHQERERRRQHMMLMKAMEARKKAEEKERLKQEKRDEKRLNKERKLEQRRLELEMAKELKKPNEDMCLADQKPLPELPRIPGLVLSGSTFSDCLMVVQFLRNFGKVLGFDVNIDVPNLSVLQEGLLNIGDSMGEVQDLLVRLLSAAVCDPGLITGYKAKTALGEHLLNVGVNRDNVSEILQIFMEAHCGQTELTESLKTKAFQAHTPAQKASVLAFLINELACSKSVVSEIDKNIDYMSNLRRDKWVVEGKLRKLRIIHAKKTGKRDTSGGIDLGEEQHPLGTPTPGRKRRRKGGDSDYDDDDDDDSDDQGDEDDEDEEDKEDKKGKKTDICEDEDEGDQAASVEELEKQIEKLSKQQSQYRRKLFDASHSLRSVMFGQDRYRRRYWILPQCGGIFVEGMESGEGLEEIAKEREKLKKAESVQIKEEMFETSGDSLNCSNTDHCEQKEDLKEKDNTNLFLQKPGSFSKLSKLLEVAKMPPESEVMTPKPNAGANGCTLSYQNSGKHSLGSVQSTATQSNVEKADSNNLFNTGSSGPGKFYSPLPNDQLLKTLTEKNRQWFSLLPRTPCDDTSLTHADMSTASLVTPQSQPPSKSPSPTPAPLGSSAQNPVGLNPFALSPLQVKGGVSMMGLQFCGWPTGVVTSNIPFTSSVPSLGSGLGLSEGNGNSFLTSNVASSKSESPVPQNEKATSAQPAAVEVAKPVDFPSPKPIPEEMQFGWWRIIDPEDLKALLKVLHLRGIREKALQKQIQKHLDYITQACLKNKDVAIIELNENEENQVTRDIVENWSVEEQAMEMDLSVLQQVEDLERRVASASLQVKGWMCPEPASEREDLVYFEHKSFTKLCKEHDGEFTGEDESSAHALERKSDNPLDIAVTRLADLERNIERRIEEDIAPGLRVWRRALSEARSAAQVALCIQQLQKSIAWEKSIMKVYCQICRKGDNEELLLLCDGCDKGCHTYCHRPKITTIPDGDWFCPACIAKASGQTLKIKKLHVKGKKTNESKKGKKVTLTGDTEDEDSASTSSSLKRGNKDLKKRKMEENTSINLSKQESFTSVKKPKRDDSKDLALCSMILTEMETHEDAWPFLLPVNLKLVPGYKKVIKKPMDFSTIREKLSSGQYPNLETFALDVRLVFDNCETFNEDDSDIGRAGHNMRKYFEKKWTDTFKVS
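BAZ2B 50 nM plus b-H3(5-23)K14Ac 50 nM, PBS pH 7.4/0.01% Tween-20, 30 min RT; compound added (max 110 uM), 30 min RT; streptavidin donor/Ni-chelate acceptor beads 10 ug/mL final, 20 min dark; AlphaScreen read.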
Sfp inh – inhibitors of Bacillus subtilis Sfp phosphopantetheinyl transferase | Q9F4F7 | 310,000 tested, 3.5% active | Potency, µM, most hits filed as inhibitors | Biochemical Sfp PPTase activity, qHTS;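 further: the enzyme is Sfp with the accession as filed and its product quenches rhodamine fluorescence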
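Buffer: 50 mM Hepes-Na pH 7.6, 10 mM MgCl2, 0.01% Nonidet P-40, 0.01% BSA. Enzyme 15 nM, pre-exposed to compound 15 min; substrates then added and fluorescence change tracked over 30 min.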
Large screens that a line does not name were inactive; ! = not active in a repeat. In the library only some 12% were active in any assay of this set; here they are far more common. The call rests on the fitted dose curve; in most records, active means well fitted curve in the direction sought with a large enough effect; inconclusive means small, poorly fitted or top-dose-only effect, or another doubt; inactive means no such curve, though single readings can be large; an effect the other way counts as inactive or inconclusive.

CN1CCC2(CC1)C(C#N)=C(N)NC(S)=C2C#N	JMJD2A Tudor 3.98µM, G9a inh 6.31µM, BAZ2B inh inconclusive
CCn1cc(C(=O)O)c(=O)c2cc(F)c(N3CCNCC3)cc21	G9a inh 8.91µM! (no result: JMJD2A Tudor, HP1b binding inh)
CN1C2CC(=O)CC1C(O)C2 (centres undefined)	none (no result: JMJD2A Tudor, G9a inh, L3MBTL1 block, HP1b binding inh, BAZ2B inh)
C=CCn1c(O)c(C=Nc2ccc(Cc3ccncc3)cc2)c(=O)[nH]c1=S	JMJD2A Tudor inconclusive, BAZ2B inh inconclusive
C[S@@](=O)CCCCN=C=S	none (no result: JMJD2A Tudor, G9a inh, L3MBTL1 block, HP1b binding inh, BAZ2B inh)
CCC(=O)Oc1ccc2c(c1)CCC1C2CC[C@]2(C)C(OC(=O)CC)CCC12 (some centres undefined)	G9a inh inconclusive (no result: JMJD2A Tudor, L3MBTL1 block, HP1b binding inh, BAZ2B inh)
CCOc1ccc(N2C(=O)NC(=O)/C(=C\c3cc(OC)c(OC)cc3[N+](=O)[O-])C2=O)cc1	JMJD2A Tudor inconclusive, G9a inh 17.8µM, BAZ2B inh inconclusive, Sfp inh 44.7µM
CCOc1ccc(N2C(=O)NC(=O)/C(=C\c3ccc(N4CCOCC4)cc3C)C2=O)cc1	BAZ2B inh inconclusive, Sfp inh 39.8µM
COc1ccc(N2C(=O)NC(=O)/C(=C/c3ccc(N4CCOCC4)cc3)C2=O)cc1	G9a inh 50.1µM, Sfp inh 50.1µM (no result: JMJD2A Tudor, HP1b binding inh)
CN(C)c1ccc([P+](=O)c2ccc(N(C)C)cc2)cc1	none (no result: L3MBTL1 block)
O=[N+]([O-])c1cc(F)c(N2CCCCCC2)cc1N1CCNCC1	BAZ2B inh inconclusive (no result: G9a inh)
CCC(COC(=O)c1cc(OC)c(OC)c(OC)c1)(c1ccccc1)N(C)C (centres undefined)	JMJD2A Tudor 50.1µM!
N#C/C(=C\c1ccc(O)c(O)c1)C(N)=S	Sfp inh 0.178µM (no result: JMJD2A Tudor, G9a inh, L3MBTL1 block, HP1b binding inh, BAZ2B inh)
C[C@]12CC[C@@H]3c4ccc(O[C@@H]5O[C@H](C(=O)O)[C@@H](O)[C@H](O)[C@H]5O)cc4CC[C@H]3[C@@H]1C[C@@H](O)[C@@H]2O	G9a inh inconclusive, Sfp inh 79.4µM (no result: L3MBTL1 block)
Clc1ccc2sc(C3CCNCC3)nc2c1	G9a inh 44.7µM (no result: L3MBTL1 block)
CC(=O)Nc1c2sscc-2n(C)c1=O	Sfp inh inconclusive (no result: JMJD2A Tudor, L3MBTL1 block, HP1b binding inh, BAZ2B inh)
S=C=Nc1cccc(C2(N3CCCCC3)CCCCC2)c1	G9a inh 14.1µM
Cc1ccc(NC(=O)C2C3CCCC2C3c2ccccc2)c(C)c1 (centres undefined)	G9a inh inconclusive
O=C1NC(=O)N(Cc2ccc(F)cc2)C(=O)/C1=C\c1ccc(N2CCCC2)cc1	JMJD2A Tudor inconclusive, G9a inh 44.7µM, BAZ2B inh inconclusive, Sfp inh inconclusive
S=c1nc(-c2ccccc2)n(-c2ccccc2)[nH]1	JMJD2A Tudor 3.55µM, G9a inh 2.82µM (no result: L3MBTL1 block)
c1ccc(C2(N3CCCCC3)CCCCC2)cc1	none (no result: G9a inh, BAZ2B inh, Sfp inh)
CN(C)c1ccc(Cc2ccc(N(C)C)cc2)cc1	JMJD2A Tudor 25.1µM, HP1b binding inh 20µM (no result: G9a inh, L3MBTL1 block, BAZ2B inh, Sfp inh)
CN1C[C@@H](C(=O)N[C@@]2(C)O[C@]3(O)C4CCCN4C(=O)[C@@H](Cc4ccccc4)N3C2=O)C=C2c3cccc4[nH]cc(c34)C[C@@H]21 (some centres undefined)	none (no result: JMJD2A Tudor, G9a inh, L3MBTL1 block, HP1b binding inh, BAZ2B inh)
c1cc2c(cc1[C@H]1OC[C@@H]3[C@H]1CO[C@H]3c1ccc3c(c1)OCO3)OCO2	none (no result: JMJD2A Tudor, G9a inh, L3MBTL1 block, HP1b binding inh, BAZ2B inh)
C[C@H](CCC(=O)O)C[C@H](C)C[C@H](C)C(=O)/C=C(\O)[C@H](C)C[C@H](C)C/C=C/[C@@H](C)[C@@H](O)[C@@H](C)[C@@H](O)C[C@@H]1CC[C@@](C)(C2CC[C@@](C)([C@@H](C)O)O2)O1 (some centres undefined)	none (no result: JMJD2A Tudor, L3MBTL1 block, HP1b binding inh, BAZ2B inh)
Cc1ccc(N2C(=O)NC(=O)/C(=C\c3ccc([N+](=O)[O-])o3)C2=O)cc1	G9a inh 6.31µM, L3MBTL1 block 3.55µM, BAZ2B inh 20µM, Sfp inh inconclusive (no result: JMJD2A Tudor, HP1b binding inh)
Cc1ccc(N2C(=O)NC(=O)/C(=C\c3ccc(N4CCOCC4)cc3)C2=O)cc1	G9a inh inconclusive, Sfp inh 17.8µM
COc1cc(CNc2ccc3[nH]c(=O)[nH]c3c2)ccc1OCc1ccccc1C	G9a inh inconclusive (no result: L3MBTL1 block)
Cc1cc(/C=C2\C(=O)NC(=O)N(c3ccc(Br)cc3)C2=O)c(C)n1C	G9a inh inconclusive (no result: L3MBTL1 block)
O=C1NC(=O)N(c2ccc(F)cc2)C(=O)/C1=C/c1ccc(N2CCOCC2)cc1	G9a inh 39.8µM, Sfp inh 39.8µM (no result: L3MBTL1 block)
COc1cc(/C=C(/C)[N+](=O)[O-])ccc1OCc1ccccc1Cl	G9a inh 10µM, BAZ2B inh inconclusive, Sfp inh 14.1µM
CCOC(=O)C1CCN(/C=C2/C(=O)NC(=O)N(c3ccc(OCC)cc3)C2=O)CC1	G9a inh inconclusive
C=Cn1ccnc1P(=S)(c1c(C)nn(-c2ccccc2)c1C)c1nccn1C=C	G9a inh 50.1µM
COc1ccc(N2C(=O)NC(=O)/C(=C\c3cn(C)c4ccccc34)C2=O)cc1	none (no result: L3MBTL1 block)
O=C(c1ccccc1Cl)N1CCC(c2nc3ccccc3s2)CC1	none (no result: L3MBTL1 block, Sfp inh)
O=C1CCC(c2ccccc2)(C2CCN(Cc3ccccc3)CC2)C(=O)N1 (centres undefined)	none
